# From PubChem
# Only some compounds are listed: those with a hit (about 21% of all), similar ones and a draw of the others.
# HCV inh: blocks hepatitis C virus; Huh7.5.1 HCVcc-Cre infection, luciferase reporter, 44 h; Potency, µM (series often up to 41.8 µM), without a hit: at the top dose activity change, negative = inhibition, actives largely listed as inhibitors; 3.4% of 340,000 active; note: potency is the fitted concentration of half-maximal effect; % is set by controls: 0 for no effect and ±100 for the full control effect
#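 A cell-based infection assay in which seeded cells (1,000 per well) receive test compound after 4 h, are inoculated with HCVcc-Cre at approximately 0.5 moi, and are incubated 44 h before luminescence detection.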
# HCMV inh: blocks human cytomegalovirus replication; 4.5% of 410,000 active; activity change, negative = inhibition, % at 57.5 µM; HFF cells, HCMV-luciferase reporter, 72 h; active compounds read low; in the data active = activity change below about -60%; inconclusive = no clear call, values can overlap the other calls; inactive = above about -39%; note: % is set by controls: 0 for no effect and ±100 for the full control effect
#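 Two-dose cell screen: HFF monolayers treated with compounds and infected with luciferase-expressing HCMV at 1 PFU/cell, 72 h at 37C, then lysed for luciferase measurement.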
# Shiga inhibitor: inhibitors of Shiga toxin in Vero cells; 9.2% of 290,000 active; Vero cells, Shiga toxin protein synthesis inhibition reporter; inhibition, % at 38.7 µM; in the data active = inhibition mostly above about 28%, no sharp cut-off; inactive = mostly below about 43%; note: 0% is about no effect
# Pf growth 96h: P. falciparum growth inhibition at 96 hour, primary screen for plastid delayed-death inhibitors; 6.9% of 320,000 active; P. falciparum luciferase reporter growth, 96 h; AID 504834; Potency, µM (top dose mostly 28.7 µM), for inactives: at the highest dose activity change, negative = inhibition, most hits filed as inhibitors; note: potency is the fitted concentration of half-maximal effect; % is set by controls: 0 for no effect and ±100 for the full control effect
#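 Delayed-death screen, second-generation endpoint: infected erythrocytes, 2% hematocrit, 0.05% parasitemia final; 96 hours at 37 C, 5% CO2; luciferase detection reagent; luminescence decrease equals reduced growth.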
# CHX counter: counter-screen for Shiga toxin inhibitors: cycloheximide protein synthesis inhibition; cell reporter, cycloheximide protein synthesis inhibition counterscreen; max response, %; 12% of 300,000 active; in the data active = max response mostly above about 13%, no sharp cut-off; inactive = mostly below about 14%; note: read at 38.3 µM for the half of the compounds with a filed dose; 0% is about no effect
# Pf growth 48h: P. falciparum growth inhibition at 48 hours (one generation); P. falciparum luciferase growth in erythrocytes, 48 h; Potency, µM (titrated, usually from 28.7 µM), without a hit: at the top dose activity change, negative = inhibition, usual class: inhibitors; 5.9% of 310,000 active; note: potency is the fitted concentration of half-maximal effect; % is set by controls: 0 for no effect and ±100 for the full control effect
#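 Cell-based growth assay: transgenic P. falciparum expressing firefly luciferase, cultured in red cells within RPMI 1640 containing 0.5% w/v Albumax, 24 mM bicarbonate and gentamycin. A drop in luciferase activity indicates inhibition.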
# * marks the source's active call; other numbers are inactive results; i = inactive; ? = inconclusive; · = not tested or not shown; + = active, no number. Unless noted, calls come from the whole dose curve; as a rule, active = well fitted inhibition curve with a large enough effect; inconclusive = small, poorly fitted or top-dose-only effect, or another doubt; inactive = no such curve, though single readings can be large or run the other way.
SMILES,HCV inh,HCMV inh,Shiga inhibitor,Pf growth 96h,CHX counter,Pf growth 48h
CCOC(=O)c1c(C)[nH]c(C)c1S(=O)(=O)N(C)CC(=O)Nc1cccc(C(F)(F)F)c1,·,-20.7,·,·,·,·
COc1ccccc1CN1CCCCC1c1cccnc1 (stereo unspecified),-7.4%,-86.3*,2.4,·,-1.6,7.4%
COc1ccc(CN2CCN(Cc3cccc(OC)c3)C(CCO)C2)cc1 (stereo unspecified),6.6%,-28.3,-4.1,20.4%,2.1,-0.7%
O=C(NCc1ccc(Cl)cc1)C(=O)Nc1cccc(Br)c1,·,1.0,·,·,·,·
O=C(Nc1ccc2oc(=O)ccc2c1)c1ccc(-c2cccc(Cl)c2)o1,10µM*,-64.4*,-3.8,?,-2.5,10.4µM*
Cc1nnc2nc(-c3ccccc3)nc(-c3ccccc3)n12,?,-79.7*,-2.0,-10.2%,4.5,1.6%
COC[C@@H]1CCCN1[C@H]1CS(=O)(=O)N[C@@H]1COCc1ccccc1,·,-0.4,·,·,·,·
CCCC(=O)NC(c1ccco1)c1cc([N+](=O)[O-])c2cccnc2c1O (stereo unspecified),-4.5%,-63.8*,-6.7,14.7%,9.8,?
O=C(Nc1nc(-c2ccccn2)cs1)c1ccc2c(c1)OCCO2,?,-26.8,61.8*,?,44.2*,220.4%
CC1=C([N+](=O)[O-])C(c2ccccc2)C2=C(N1)c1ccccc1C2=O (stereo unspecified),?,?,-12.7,2.94µM*,-0.9,·
CCCc1cc(=O)[nH]c(SCc2nc(-c3ccccc3)no2)n1,·,0.0,·,·,·,·
COC(=O)C(CCSC)NC(=O)C(NC(=O)C1CCC(C)CC1)C(C)C (stereo unspecified),2.3%,6.1,-5.8,2.33µM*,-5.0,18.3%
Cc1ccc(-n2c(C)cc(/C=N/NC(=O)CN(c3ccc(C)cc3C)S(C)(=O)=O)c2C)cc1,9.5%,-28.9,-8.6,?,-1.8,11.7µM*
O=C(c1ccccc1)c1c(O)nc(-c2ccccc2)n(-c2ccccc2)c1=O,7.8%,7.7,77.9*,93.6%,54.0*,46.3%
Cc1ccccc1/C=C/C(=O)N1CCOCC1,5.2%,22.3,66.3*,31.3%,30.8*,75.6%
CC1Sc2ccc(S(=O)(=O)N3CCC(C(=O)NCc4ccc(Cl)cc4)CC3)cc2NC1=O (stereo unspecified),?,-25.8,9.9,15.4%,1.0,10.4µM*
C/C(=N\NC(=O)c1ccncc1)c1c(O)n(-c2ccccc2)c(=O)[nH]c1=O,-4.6%,2.9,-12.9,8.5%,7.8,-6.8%
Cn1nc(-c2ccccc2)nc1-c1ccccc1,0.0%,14.9,·,224.9%,·,88.8%
COc1ccc(C(C)(C)C)cc1NC(=O)c1ccc2ncsc2c1,?,3.7,72.3*,?,27.0*,20.1%
Cc1cccc(/C=N/NC(=O)c2c(-c3ccccc3)noc2C)c1O,?,-112.8*,-13.2,6.57µM*,-2.6,9.28µM*
COc1ccccc1NC(=S)NC(=O)c1ccc(-c2ccc(Cl)cc2)o1,?,-63.2*,-8.7,61.6%,-2.3,4.9%
Cc1ccc(CN2C(=O)C(O)(c3c(C)[nH]c4ccccc34)c3ccccc32)cc1 (stereo unspecified),·,17.2,·,·,·,·
COc1ccc(N2CCN(C(=O)C3CCN(S(=O)(=O)c4ccc5c(c4)CC(C)N5C(=O)C4CC4)CC3)CC2)cc1 (stereo unspecified),·,-37.3,·,·,·,·
O=C(NCc1cccc(Cl)c1)C1CCCN(c2ncnc3onc(-c4ccc(F)cc4)c23)C1 (stereo unspecified),·,9.2,·,·,·,·
COc1ccc(NC(=S)c2ccncc2)cc1,-0.8%,-14.7,8.2,10.4µM*,-1.8,13.9%
SMILES,HCV inh,HCMV inh,Shiga inhibitor,Pf growth 96h,CHX counter,Pf growth 48h
O=C(Nc1ccc(F)cc1)Nc1ccc(Cl)cn1,-0.6%,-8.6,61.5*,80.6%,23.1*,65.2%
CC(C)C[C@H](NC(=O)c1nc[nH]c1C(=O)NC1CCN(C(=O)OC(C)(C)C)CC1)C(=O)OC(C)(C)C,6.3%,24.5,-9.2,2.33µM*,-1.7,1.47µM*
CCOc1ccc(/C=N/NS(=O)(=O)c2ccc(C)cc2)cc1OC,3.4%,19.2,-3.0,-15.4%,-1.5,-16.8%
CCCNC(=O)C(=O)N/N=C/c1cccs1,10.7%,-28.5,14.6,24.6%,21.3*,31.0%
Cn1c(=O)c2[nH]c(COc3ccc(C(C)(C)C)cc3)nc2n(C)c1=O,11.2µM*,·,-2.0,34.4%,-1.1,3.7%
CCN(CC)S(=O)(=O)c1ccc2c(c1)nc(-c1ccccn1)n2C,-8.7%,21.9,82.9*,66.4%,23.4*,87.4%
CC(C)COC(=O)N1CCCCC1c1cc(C(=O)NCc2ccccc2)no1 (stereo unspecified),·,-7.9,·,·,·,·
